This is an account of results in PubChem BioAssay AID1775 (NMMLSC, 2009).

Where “and” joins values, the source holds several entries; their conditions need not be identical. Equal entries are not always repeated. The campaign covered roughly 220,000 compounds. About 820 (0.37%) were called active. Many of the other results were omitted from the sample, so actives are more common in it than they were. Values without a mark were called inactive. No stated cut-off is given here; in the data, active means fluorescence above about 47; inactive means the rest.

A short description of this assay: green autofluorescence of compounds with avidin beads – biophysical, 488/530 nm, flow cytometry, artefact control, profiling panel (AID 1775). The settings on record: compound fluorescence 488/530 nm, at 10 µM, stronger effect = higher value. In general terms: Flow cytometry measures light scatter and fluorescence of single cells or particles in a stream.
In the case of `CC(C)=CC(=O)Nc1nnc(-c2ccc(F)cc2)s1`, the fluorescence (KMESF) is 71 (active).
Under `CCOC(=O)CC(NC(=O)C1c2ccccc2Oc2ccccc21)c1ccc(C)cc1` (centres undefined) stands 11; under `Cc1ccc(-n2c(C)cc(C(=O)CSc3nnc4ccccn34)c2C)cc1`, 11; under `CN(CCOc1ccccc1)Cc1nc2cc(Cl)ccc2c(=O)[nH]1`, 19.
Consider `COC(=O)c1ccc(S(=O)(=O)N(CCO)Cc2ccccc2)n1C`, for which the fluorescence (KMESF) was 6.
Under `N#Cc1ccc(N2Cc3ccccc3/C2=N/C(=O)Nc2ccc(Cl)cc2)cc1` stands 15.
Under `CC1=CC(=C(C#N)c2nc3ccccc3s2)C=C(C)N1c1ccc(F)cc1F` stands 9.
Next, `Cc1ccccc1C(OCCN(C)C)C1CCCCC1` (centres undefined): 13; `CN(CC(=O)NC1CCCCC1)S(=O)(=O)c1cccc2cccnc12`: 118 (active); `COc1cccc(-c2ccc(SCC(=O)N3CCN(c4ccccc4)CC3)nn2)c1`: 8.
As for `c1ccc2c(CSCc3nc4ccccc4[nH]3)cccc2c1`, the fluorescence (KMESF) is 9.
Take `CC(C)OCCCNc1nc2c(c(=O)n(Cc3ccccc3F)c(=O)n2C)n1C`: the fluorescence (KMESF) is 16.
Under `Cc1cc(=O)n2[nH]c(-c3sccc3-n3c(C)ccc3C)cc2n1` stands 5; under `COc1ccc(Cl)cc1N(CC(=O)N/N=C/c1ccc(OCC(N)=O)cc1)S(C)(=O)=O`, 10; under `COC(=O)c1ccccc1OCC(=O)N1CCN(c2ccc(Cl)cc2)CC1`, 189 (active).
Under `Cc1ccc(C(=O)COC(=O)CCN2C(=O)C3C4CC(C(Br)C4Br)C3C2=O)cc1` (centres undefined) stands 14; under `COc1ccc(C2CC(c3ccccc3)Nc3ncnn32)cc1` (centres undefined), 9; under `Clc1ccc(C[n+]2cc(-c3ccccc3)n3c2CCC3)cc1`, 7.
Next, `O=C(COC(=O)C12CC3CC(CC(C3)C1)C2)NCc1ccco1`: 56 (active).
Consider `Cc1ccccc1CS(=O)(=O)CC1(O)CCN(C(=O)c2cccc(C(F)(F)F)c2)CC1`, for which the fluorescence (KMESF) was 88 (active).
As for `Cc1ccc(S(=O)(=O)CC(=O)Nc2c(C)n(C)n(-c3ccccc3)c2=O)cc1`, the fluorescence (KMESF) was 12.
For the molecule `COc1cc2c(cc1OC)C(c1ccc(C)o1)CC(=O)N2` (centres undefined), the fluorescence (KMESF) was 22.
Turning to `O=C(CN1C(=O)NC2(CCCCCC2)C1=O)NC1CC1`, the fluorescence (KMESF) is 14.
Regarding `CNC(=S)N1CCC(NC(=O)C(Cc2ccc(F)cc2)NC(C)=O)CC1` (centres undefined), the fluorescence (KMESF) was 10.
On to `CC(C)Cn1c(CN(Cc2ccccc2)Cc2ccccc2)nc2c1c(=O)n(C)c(=O)n2C`, for which the fluorescence (KMESF) was 8.
`CC(CCc1ccccc1)NC(=O)c1ccc(Br)o1` (centres undefined): the fluorescence (KMESF) was 8.
Under `CC(NC(=O)c1ccc(N2CCNCC2)c([N+](=O)[O-])c1)C12CC3CC(CC(C3)C1)C2` (centres undefined) stands 9; under `Cc1cs/c(=N\N=C\c2ccc(O)cc2)n1Cc1ccco1`, 7.
Under `O=C1CS(=O)CN1c1ccc(Oc2ccccc2)cc1` (centres undefined) stands 9; under `Cc1ncoc1C(=O)N1CCCC(C(=O)c2ccc3c4c(cccc24)CC3)C1` (centres undefined), 10.
Next, `CC(=O)N(OCc1ccc(OC(C)C)c(Cl)c1)C(C)=O`: 8; `Cc1ccc(-c2noc(CCC(N)=O)n2)cc1`: 19; `O=C(/C=C/c1ccco1)Nc1cccc(-c2nc3ccccc3[nH]2)c1`: 9.
Take `O=C(NCCCc1ccccc1)C1CCC(CNc2c(N3CCCCC3)c(=O)c2=O)CC1` (centres undefined): the fluorescence (KMESF) is 7.
For the molecule `CCNC(=O)CCc1nc(-c2ccc(C(C)(C)C)cc2)no1`, the fluorescence (KMESF) is 49 (active).
As to `CC(CNC(=O)c1ccc(Br)o1)NC(=O)c1ccc(Br)o1` (centres undefined), the fluorescence (KMESF) is 48 (active).
Under `Cc1ccc(OCC(=O)Nc2nnc(-c3ccco3)s2)cc1` stands 8.
Turning to `Cc1ccc(NC(=O)c2cccnc2C(=O)Nc2ccc(C)cc2)cc1`, the fluorescence (KMESF) was 10.
Turning to `O=C(O)CCC(=O)N(Cc1cccs1)Cc1cccs1`, the fluorescence (KMESF) is 74 (active).
Under `CC(C)(C)OC(=O)N/N=C/c1cn(-c2ccccc2)nc1-c1cccnc1` stands 13; under `O=S(=O)(NCCc1csc(-c2ccccc2)n1)c1cccnc1`, 5; under `O=C(/C=C/Nc1ccccc1)c1cnc(-c2ccccc2)s1`, 49 (active).
Next, `Brc1ccc(CSc2ccc(-c3ccco3)nn2)cc1`: 13; `Cc1cc(NC(=O)CSc2nccn2-c2ccc([N+](=O)[O-])cc2)no1`: 25; `CCN1CCN(Cc2c(O)ccc3c(=O)c(-c4ccc(OC)c(OC)c4)c(C(F)(F)F)oc23)CC1`: 16.
On to `CCNC(=O)CCc1nc(-c2ccc(C)cc2)no1`, for which the fluorescence (KMESF) was 4.
Next, `O=C(CCc1[nH]c2ccccc2c1Sc1ccccc1)N(CCO)CCO`: 16.
Under `Cc1ccc2nc(-c3cccnc3)c(NC3CCCC3)n2c1` stands 9; under `Clc1ccc(C2CC(c3cccs3)n3ncnc3N2)cc1Cl` (centres undefined), 7.
Under `COc1cc(C(=O)NCc2nnc(SCC(=O)Nc3nc4ccc(C)cc4s3)o2)cc(OC)c1OC` stands 19; under `O=C(COC(=O)Cn1cnc2ccccc2c1=O)NCc1ccccc1Cl`, 58 (active).
Turning to `C=CCn1c(=S)sc2c(=O)[nH]c(C)nc21`, the fluorescence (KMESF) is 3.
Under `CC(C)/C=N/NC(=O)c1cc(Br)ccc1O` stands 2; under `Cc1ccnc(NC(=O)CCC(=O)N(CC(=O)NCCc2ccccc2)Cc2cccs2)c1`, 9; under `CCc1cccc(C)c1N(C(=O)Cn1c(CO)nc2ccccc21)C(C)COC` (centres undefined), 5.
Under `O=C(NCc1cccs1)c1ccc(Br)o1` stands 12; under `COc1ccc(Nc2ncc(F)c(N3CCOCC3)n2)cc1`, 5; under `CC(=O)c1cnc(-c2ccccc2)s1`, 9.
Next, `Cn1c(SCc2c(F)cccc2Cl)nnc1-c1cnccn1`: 1.
For the molecule `CCn1ccnc1CN1CCCC(C(=O)c2ccc3c4c(cccc24)CC3)C1` (centres undefined), the fluorescence (KMESF) was 8.
Next, `Cc1cccc(N2CCN(Cc3c(C)n(C)n(-c4ccccc4)c3=O)CC2)c1C`: 16.
Next, `O=C(Nc1cccc(-c2nc3ccccc3[nH]2)c1)c1ccc(C(=O)Nc2cccc(-c3nc4ccccc4[nH]3)c2)cc1`: 151 (active).
Next, `O=C(O)Cc1csc(-c2cccc(Oc3ccccc3)c2)n1`: 6 and 3; `O=C(c1cccc(S(=O)(=O)Nc2ccccc2Cl)c1)N1CCN(C(=O)c2ccco2)CC1`: 12; `CCOC(=O)/C=C/CN(C(=O)OC(C)(C)C)S(=O)(=O)N1CC=CC1`: 9.
In the case of `Cc1ccc(N/C=C/C(=O)c2ccccc2)cc1C`, the fluorescence (KMESF) is 14.
Next, `O=C(NCc1csc(-c2cccs2)n1)C1CC1`: 2.
Next, `COc1cc(NC(=S)NNC(=O)CC(C)C)c(OC)cc1Cl`: 13.
Next, `O=C1CC(N2CCN(c3ccc(F)cc3)CC2)C(=O)N1c1ccccc1` (centres undefined): 9.
For `CC(C)(C)Nc1c(-c2cccs2)nc2ccccn12`, the fluorescence (KMESF) is 9.
Under `COc1ccc(S(=O)(=O)N2CCCCCC2)cc1C(=O)OCC(=O)Nc1cc(C)on1` stands 11.
Under `CSc1ccccc1NC(=O)Cc1ccc(Br)cc1` stands 12; under `FC(F)Oc1ccccc1C1CC(c2ccc(Br)s2)Nc2ncnn21` (centres undefined), 72 (active).
On to `CN(C)/C(=N\OC(=O)c1ccccc1)c1nonc1N`, for which the fluorescence (KMESF) is 8.
